Assay results: PubChem BioAssay AID504329 (Southern Research Specialized Biocontainment Screening …, 2011)
Out of some 340,000 compounds screened, about 1,000 (0.29%) were called active. The list is a sample of the results. Entries with a potency or affinity are not part of this list. A number with no mark means an inactive call. Cut-off read from the data, not from the text of the source: inconclusive = inhibition above about 27% without an active follow-up result; inactive = below that.

Assay: H1N1 influenza NS1A inhibitors, functional cell based assay (AID 504329)
Conditions: percent inhibition, at 12.5 µM, hits give high values
`O=C(NCc1ccco1)c1nn(-c2ccccc2)c(=O)c2ccccc12` showed an inhibition of 0.06%. Molecule `O=C(COC(=O)CSc1ccc2ccccc2c1)NCc1ccc2c(c1)OCO2` has an inhibition of 2.14%. Molecule `CC(C)(C)CC(C)(C)NCC(O)COc1ccc2c(c1)CCC2` (centres undefined) has an inhibition of 5.01%. `Cc1ccc(S(=O)(=O)NC2CCCCC2)c(C)c1NS(C)(=O)=O` gave an inhibition of 3.57%. `Cc1ccc(-c2nn(-c3ccccc3Cl)cc2C(=O)NCC2CCCO2)cc1` (centres undefined) gave an inhibition of -0.44%. `COCCN(CC(=O)Nc1cccc(C)c1C)C(=O)Cc1cccs1` gave an inhibition of -7.25%. Work on `Cc1cc(S(=O)(=O)N(Cc2ccccc2F)C2CC2)ccc1-n1cnnn1` yielded an inhibition of 6.46%. For `O=C(Nc1ccccc1)OCN1C(=O)c2ccccc2C1=O`, the inhibition was 2.63%. Molecule `CC(C)(C)C(=O)O/N=C1/C(=O)N(c2ccccc2)c2ccccc21` has an inhibition of -9.74%. For `CCN(CC)c1ccc(/C=C(\C#N)C(N)=O)cc1`, the inhibition was 2.41%. Work on `CCc1ccc(/C=C(/C#N)C(N)=S)cc1` yielded an inhibition of -1.52%. With `CCN(CC)S(=O)(=O)c1ccc2oc(Nc3ccccc3)nc2c1` the inhibition was 10.4%. `[O-]c1c[n+](-c2ccc(-[n+]3cc([O-])on3)cc2)no1` gave an inhibition of 3.68%. Molecule `Cc1cccc2cccnc12` has an inhibition of -13.9%. For `Cc1ccnc2c1ccc1ccccc12`, the inhibition was -14.1%. For `Cc1c(C)c2cccnc2c2ncccc12`, the inhibition was 3.77%. `Cc1ccc2c(C)ccc(O)c2n1` gave an inhibition of -11%. In the case of `Cc1n[nH]c(=O)c2c(NC(=O)CSc3nc4ccccc4c(=O)n3-c3ccc(OC(F)F)cc3)oc(C)c12`, the inhibition is reported as -4.1%. With `CC(=O)N(C)C1=Nc2ccc(Cl)cc2C(c2ccccc2)=[N+]([O-])C1` the inhibition was -5.29%. `CCN(Cc1ccccc1)C(=O)COC(=O)CNS(=O)(=O)c1ccc(C)cc1` gave an inhibition of -5.52%. With `CN(NC(=O)c1ccco1)c1nc2ccccc2nc1C(F)(F)F` the inhibition was -6.87%. Molecule `Cc1cc(-c2ccc(C)c(S(=O)(=O)Nc3cccc(CN4CCCC4)c3)c2)on1` has an inhibition of -3.07%. For `COc1ccccc1NC(=O)Nc1ccccc1C(=O)NCCCN1CCOCC1`, the inhibition was -12.4%. In the case of `CCOc1ccc(N2CC(C(=O)N3CCCc4ccccc43)CC2=O)cc1` (centres undefined), the inhibition is reported as 0.32%. In the case of `Cc1ccc(S(=O)(=O)N2CCOCC2)cc1NC(=O)C1=NN(c2ccccc2)C(=O)CC1`, the inhibition is reported as -4.05%. Molecule `CCN(CC)CCn1c2ccccc2c2nc3ccccc3nc21` has an inhibition of -13.6%. With `Oc1cccc(Nc2c3ccccc3nc3ccccc23)c1` the inhibition was 8.39%. With `Cc1ccccc1N1CCN(C2CCCN(C(=O)c3snnc3C)C2)CC1` (centres undefined) the inhibition was -10.7%. Work on `O=C1Nc2ccc(Br)cc2/C1=N\N=C\C1=C(N2CCOCC2)C(=C/c2ccccc2)/CC1` yielded an inhibition of 20.8%. `O=CC1=C(N2CCOCC2)/C(=C\c2ccccc2)CC1` showed an inhibition of -9.74%. `Cc1ccc(S(=O)(=O)CCC(=O)OCCOc2cccc(Br)c2)cc1` gave an inhibition of -115%. Work on `Cc1cccc(OCCOC(=O)c2c(-c3ccccc3)noc2C)c1` yielded an inhibition of -11.5%. With `COc1ccc(S(=O)(=O)NCc2cccnc2)cc1NC(=O)c1ccccc1C` the inhibition was -8.44%. In the case of `CS(=O)(=O)N(CC(=O)Nc1ccccc1-c1ccccc1)c1ccc(F)cc1`, the inhibition is reported as 1.39%. `O=C(Nc1cccc(Cl)c1)c1ccc(-n2cncn2)c([N+](=O)[O-])c1` gave an inhibition of 2.4%. `CC(C(=O)OCC(=O)c1ccccc1)N1C(=O)c2ccccc2C1=O` (centres undefined) showed an inhibition of -4.62%. With `CC(=O)c1cc2c(cc1NC(=O)C1CCC1)OCO2` the inhibition was 10.9%. Molecule `Cn1c(=Nc2ccc(N3CCOCC3)cc2)ccc2ccccc21` has an inhibition of -15.9%. `C/C(=N\N=c1/sc2ccccc2n1C)c1ccc(N2CCOCC2)cc1` showed an inhibition of -7.4%. For `Cn1c(N)c(C(=O)CSc2nnc3n2CCCCC3)c(=O)n(C)c1=O`, the inhibition was -13.2%. `CCOc1ccc(CNCCCSc2ncccn2)cc1` showed an inhibition of 4.75%. `CCOC(=O)N1CCN(C(=O)c2ccc3nc(-c4ccccc4)c(-c4ccccc4)nc3c2)CC1` showed an inhibition of 2.02%. Molecule `O=C(Nc1nc(-c2ccccn2)cs1)c1cc2ccccc2o1` has an inhibition of 25.1%. Molecule `Cc1ccc(C(=O)Nc2nc(-c3cccnc3)cs2)o1` has an inhibition of -17%. `Cc1ccc(-c2csc(NC(=O)c3ccc([N+](=O)[O-])o3)n2)cc1` gave an inhibition of 6.86%. `O=C(Nc1nc(-c2cccs2)cs1)c1ccc([N+](=O)[O-])o1` gave an inhibition of -3.14%. Work on `COc1ccccc1C(=O)Nc1ccc2c(c1)n(C)c(=O)n2C` yielded an inhibition of -3.88%. Work on `CC(C)CN(C(=O)c1ccc(C(F)(F)F)cc1)c1c(N)n(CC(C)C)c(=O)[nH]c1=O` yielded an inhibition of -4.85%. In the case of `CCCCNC(=S)Nc1ccc2nc(N3CCN(CC)CC3)cc(C)c2c1`, the inhibition is reported as 9.06%. `COc1ccc(OCCCC(=O)Nc2ccc(OC)c(S(=O)(=O)N3CCOCC3)c2)cc1` gave an inhibition of -7.67%. `CNC(=O)c1ccc(Nc2nnc(C)c3ccccc23)cc1` gave an inhibition of -2.75%. `O=C1NCCN1CCN1C(=O)c2ccccc2NC1c1ccccc1` (centres undefined) showed an inhibition of -24.1%. Work on `CCn1c(/C=C2\C(=O)N(C(C)C)c3ccccc32)nc2ccccc2c1=O` yielded an inhibition of -0.25%. For `CC(C)N1C(=O)/C(=C/c2nc3ccccc3c(=O)n2-c2ccccc2)c2ccccc21`, the inhibition was 27.7%. Molecule `CC(C)Sc1cc(N2CCCC2)nc(-c2ccccc2)n1` has an inhibition of -8.52%. With `COc1ccc(CNC(=O)C2CCCN2C(=O)NC2CCCCC2)cc1` (centres undefined) the inhibition was 8.99%. In the case of `NC1=NC(=Nc2cccc(S(N)(=O)=O)c2)c2ccccc21`, the inhibition is reported as -7.83%. `COc1ccc(S(N)(=O)=O)cc1N(C)S(=O)(=O)c1ccccc1` showed an inhibition of -8.33%. Molecule `O=CN1CCc2scc[n+]2-c2ccccc21` has an inhibition of -18.5%. With `C/C(Cc1ccccc1)=N\NC(=O)c1ccccn1` the inhibition was -7.02%. For `COc1ccccc1NC(=O)C/C(C)=N/NC(=O)c1ccccn1`, the inhibition was 12.6%. For `C/C(=N\NC(=O)CCCNc1ccc(C)cc1)c1ccccn1`, the inhibition was -0.81%. For `COc1ccccc1NC(=S)Nc1ccccn1`, the inhibition was -3.02%. Work on `CCCCCC(=O)N/N=C(\C)c1ccccn1` yielded an inhibition of 5.83%. `C/C(=N\NC(=S)Nc1ccc(C)cc1)c1cccc(N)c1` showed an inhibition of 3.24%. For `C=CCNC(=S)N/N=C(\C)c1ccc(OC)cc1`, the inhibition was 1.71%. For `C=CCNC(=S)N/N=C(\C)c1cccnc1`, the inhibition was 1.12%. `CC1(C)Oc2ccc(C(=O)NC3CCCC3)cc2N(CC(=O)NC2CCCCC2)C1=O` showed an inhibition of -5.58%. In the case of `Cc1cc(C)nc(Nc2ccccc2Cl)n1`, the inhibition is reported as -3.84%. `CN(CC(=O)Nc1ccc2c(c1)OCO2)S(=O)(=O)c1ccc(F)cc1` showed an inhibition of 0.79%. Work on `Cc1cccc(NC(=S)Nc2ccccn2)c1` yielded an inhibition of 3.18%. For `S=C(NCCc1ccccn1)Nc1cccc(Cl)c1`, the inhibition was -6.8%. Molecule `C/C(=N\NC(=S)Nc1cccc(C)c1)c1ccccc1` has an inhibition of 2.46%. In the case of `S=C(NCc1ccccn1)Nc1cccc(Cl)c1`, the inhibition is reported as 10.7%. `Cc1nc(-c2ccc(Cl)cc2)sc1C(=O)O` gave an inhibition of -5.39%. With `O=C1COc2ccc(S(=O)(=O)N3CCN(c4ccccc4)CC3)cc2N1` the inhibition was 6.48%. With `CN(CC(=O)N1CCN(C2CCCCC2)CC1)S(=O)(=O)c1cccc2nsnc12` the inhibition was 0.79%. In the case of `CC(Sc1nnc(-c2cccnc2)o1)C(=O)NC1CCCC1` (centres undefined), the inhibition is reported as -4.28%. `CC(=O)N(C)c1ccc(N=Nc2ccc3ncccc3c2)cc1` gave an inhibition of 18.9%. Work on `Nc1ccc(N=Nc2ccc(N)cc2)cc1` yielded an inhibition of -2.48%. Work on `Cc1ccc2ncccc2c1` yielded an inhibition of -1.21%. Molecule `Nc1ccc2ncccc2c1` has an inhibition of 7.98%. `c1cnc2ccc(-c3ccc4ncccc4c3)cc2c1` gave an inhibition of 2.05%. With `Nc1ccc(N=Nc2ccccc2)cc1` the inhibition was 10.5%. Work on `CC(C)CN(C(=O)c1ccc(=O)n(C)n1)c1c(N)n(Cc2ccccc2)c(=O)[nH]c1=O` yielded an inhibition of -3.79%. For `COc1ccccc1NS(=O)(=O)c1cccc(NC(=O)c2cncc(Br)c2)c1`, the inhibition was -6.77%. Molecule `COc1cccc(Oc2c(C)oc3c(CN4CCOCC4)c(O)ccc3c2=O)c1` has an inhibition of 8.63%. In the case of `Cn1c(N)c(C(=O)CSc2nc3ccccc3c(=O)n2Cc2ccccc2)c(=O)n(C)c1=O`, the inhibition is reported as 10.1%. Work on `Cc1ccc(CNC(=O)CCC2CCCN(Cc3c(C)nn(C(C)C)c3C)C2)o1` (centres undefined) yielded an inhibition of 7.13%. In the case of `Cc1ccc(Cn2c(C(CO)Nc3nc(-c4ccc(Cl)c([N+](=O)[O-])c4)cs3)nc3ccccc32)cc1` (centres undefined), the inhibition is reported as 1.74%. For `O=C(Cc1cccs1)Nc1nnc(SCC(=O)NC2CCCCC2)s1`, the inhibition was 3.29%. For `CC(C)Nc1nc(-c2ccccc2)nnc1-c1ccccc1`, the inhibition was -7.91%. Work on `C=CCNc1nc(-c2ccccc2)c(C(=O)OCC)cc1C#N` yielded an inhibition of 10.4%. For `CC(C)Nc1nc(-c2ccccn2)nc(-c2ccccc2)c1C#N`, the inhibition was 1.07%. In the case of `C=CCNc1cc(C(F)(F)F)nc(-c2ccccn2)n1`, the inhibition is reported as -12.7%. `c1ccc(-c2nc(NC3CCCC3)c3ccccc3n2)cc1` gave an inhibition of -1.14%. Molecule `Cc1nnc(-c2ccccc2)nc1N(C)C` has an inhibition of -13.6%. With `Oc1ccccc1-c1nc(NC2CCCC2)c2ccccc2n1` the inhibition was -9.82%. With `CCN(CC)c1nc(-c2ccccn2)nc(-c2ccccc2)c1C#N` the inhibition was 2.62%.
